From PubChem BioAssay AID1063 (University of Pittsburgh Molecular Library Screening Center, 2008) come the findings set out here.

The whole screen tested about 200,000 compounds, of which about 18,000 (9%) were called active. No stated cut-off is given here; in the data, active means inhibition above about 50%; inactive means the rest. For the sample, actives were picked, then their nearest neighbours and some compounds at random.

A short description of this experiment: antileishmanial activity against promastigotes – primary screen (AID 1063).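 Further: promastigotes grown with compound for 44 hours at 28 °C.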 Particulars: Leishmania major promastigotes, resazurin fluorescence viability; at 10 µM; stronger effect = higher value. In general terms: Alamar Blue is a resazurin reagent that responds to reducing activity.
What is called inhibition is the drop in the measured response relative to a control, in per cent. As for `Cc1ccc(CN(Cc2cccnc2)C(=S)Nc2cccc(Cl)c2C)cc1`, the inhibition is 21.5% (inactive). On to `O=C(COc1ccc(Br)cc1F)NC1CCN(Cc2ccccc2)CC1`, for which the inhibition is 93.2% (active).

Consider `COc1ccc(C2Nc3ccccc3C(=O)N2c2ccc(F)cc2)cc1Cn1nnc2ccccc21` (configuration not stated), for which the inhibition was 20.3% (inactive). To `CCOc1ccc2nc(SC(CC)C(=O)Nc3cc(C)on3)sc2c1` (configuration not stated) belongs 6.15% (inactive); to `COc1ccc(-n2c(SCC(=O)NCc3ccco3)nnc2-c2c[nH]c3ccccc23)cc1`, 97.7% (active). To `Fc1ccccc1Cn1cnc(NC(=S)NCCc2ccccc2)n1` belongs -2.69% (inactive); to `CCC(Oc1ccccc1)C(=O)NCc1cccnc1` (configuration not stated), 3.42% (inactive); to `CCOC(=O)c1ccc(NC(=S)Nc2cc(C)cc(C)n2)cc1`, 5.79% (inactive). Then `Cc1cc(/C=C2/C(=N)N3C(=NC2=O)SN=C3S(C)(=O)=O)c(C)n1-c1ccccc1`, with 3.11% (inactive).

As to `O=C(/C=C/c1cccs1)c1cc(Cl)ccc1OC(=O)N1CCOCC1`, the inhibition is 100% (active). To `C=CCn1nc(-c2ccccc2)c2c(C)onc2c1=O` belongs 2.35% (inactive).

Turning to `O=C(Cc1ccccc1)Nc1cccc(C(=O)N/N=C/c2ccco2)c1`, the inhibition is -0.83% (inactive). Then `CCN1CCCC1Cn1cnc2c([nH]c3cc(OC)ccc32)c1=O` (configuration not stated), with 10.5% (inactive); and `CCOC(=O)c1ccc(N2C(=O)CC(N3CCN(C(=O)c4ccccc4)CC3)C2=O)cc1` (configuration not stated), with -1.97% (inactive).

`CC(=O)C1C(c2ccc(Cl)cc2)NC(=O)NC1(O)C(F)(F)F` (configuration not stated): the inhibition was -4.84% (inactive). To `CCCNS(=O)(=O)c1ccc2c(c1)CCCN2C(C)=O` belongs -1.63% (inactive); to `CC(=O)C1=C(O)C(=O)N(c2cccnc2)C1c1ccc([N+](=O)[O-])cc1` (configuration not stated), -4.89% (inactive).

As for `Cc1[nH]c2ccccc2c1CCN(Cc1cccs1)C(=S)NC(C)(C)C`, the inhibition is -1.09% (inactive). Then `CC[n+]1c(C)n(-c2ccccc2)c2ccc(NC(C)=O)cc21`, with 98.2% (active); and `CCOc1ccccc1C1CC(c2ccccc2)Nc2nc(N)nn21` (configuration not stated), with -1.13% (inactive); and `COc1ccc(F)cc1C(=O)C1CCCN(C(=O)CCc2ccccn2)C1` (configuration not stated), with -6.74% (inactive). As for `CCC(C)(C)NC(=O)CN(Cc1cccs1)C(=O)CNS(=O)(=O)c1ccc(F)cc1`, the inhibition is -4.43% (inactive). Then `Brc1ccc(OCCn2ccnc2)cc1`, with 9.23% (inactive); and `CC(C)n1c(C(O)c2ccccc2)nc2ccccc21` (configuration not stated), with 5.37% (inactive); and `CCc1nnc(NS(=O)(=O)c2ccc(NC(=S)NC(=O)c3cccs3)cc2)s1`, with -1.21% (inactive). To `Cc1ccc(COc2ccc(/C=N/NC(=O)CN3CCCCC3)cc2)cc1` belongs 5.55% (inactive); to `CC(C)C(=O)Nc1cccc(NC(=O)c2ccc([N+](=O)[O-])cc2Cl)c1`, 6.59% (inactive); to `CCC(C)(C)NC(=O)C(c1ccccn1)N(C(=O)c1csnn1)c1ccccc1` (configuration not stated), -5.39% (inactive). Then `COc1ccc(CC(=O)Nc2cc(S(=O)(=O)N3CCCCC3)ccc2N2CCN(C)CC2)cc1`, with 47% (inactive); and `CC(C(=O)NC1CCCC1)N(c1ccc(Oc2ccccc2)cc1)S(C)(=O)=O` (configuration not stated), with 29.4% (inactive).

As to `Cc1ccc(C(=O)N2CC(=O)Nc3ccccc32)o1`, the inhibition is -0.84% (inactive). To `N#Cc1ccccc1-n1c(N)c(C(=O)N2CCCC2)sc1=S` belongs 52.1% (active); to `O=C(CN1CCCCCC1)N1c2ccccc2Sc2ccc(C(F)(F)F)cc21`, 46% (inactive). Then `Cn1nc(-c2ccccc2)c(CO)c1Sc1ccccc1`, with 18.3% (inactive); and `C=CCNC(=O)COC(=O)CNC(=O)c1cc(Cl)cc([N+](=O)[O-])c1`, with 7.34% (inactive); and `CC(NC(=O)COC(=O)c1ccc(Cl)cc1O)c1ccc(F)cc1` (configuration not stated), with -6.63% (inactive). To `Cc1cc(C(=O)OC(C)C(=O)Nc2cccc(S(=O)(=O)N3CCOCC3)c2)c(C)o1` (configuration not stated) belongs 99.7% (active); to `CN(c1ccccc1)S(=O)(=O)c1ccc(Cl)c(C(=O)NCCc2c[nH]c3ccccc23)c1`, 95.2% (active); to `CC(=O)N1CCCc2cc(S(=O)(=O)CCC(=O)N3CCN(c4ccccc4)CC3)ccc21`, -3.41% (inactive). As to `O=C(O)c1ccc(NC(=O)c2cccs2)cc1`, the inhibition is -4.2% (inactive). For the molecule `O=S(=O)(c1ccc(Br)cc1)n1ccc2ccccc21`, the inhibition was 90.7% (active). Then `O=C(CCCNS(=O)(=O)c1cccc2nsnc12)NCCN1CCN(c2ccccc2F)CC1`, with -3.45% (inactive); and `O=C(CN1CCN(Cc2ccc(F)cc2Cl)C1=O)NCc1cccs1`, with -13% (inactive). To `O=C(O)CCn1c(SCc2cc(=O)n3ccccc3n2)nc2ccsc2c1=O` belongs -0.88% (inactive); to `COc1ccc(NC(=S)NCC2CCN(c3ccc(OC)cc3)C2)cc1` (configuration not stated), 74.9% (active); to `COc1ccc(NC(=O)Nc2ccc3nsnc3c2)cc1`, 5.81% (inactive). Turning to `O=C(N/N=C/C=C/c1ccco1)c1cccs1`, the inhibition was -2.33% (inactive). Then `CCCc1cc(=O)[nH]c(SCC(=O)N2CCN(S(=O)(=O)c3ccc(C)cc3C)CC2)n1`, with 63% (active); and `Cc1cc(C#N)c(SCC(N)=O)nc1-c1ccc(F)cc1`, with 2.96% (inactive); and `CCOc1ccc(Nc2nc(Cl)nc(N3CCN(c4ccc(OC)cc4)CC3)n2)cc1`, with 53% (active).

Take `Cc1ccc2c(c1)C1CN(C)CCC1N2C(=S)Nc1ccc(OC(F)F)cc1` (configuration not stated): the inhibition is 34.5% (inactive). To `CC1(C)CC(CCC(=O)Nc2ccccc2Cl)C(=O)O1` (configuration not stated) belongs -7.36% (inactive). Then `CC(C)NC(=S)N1CCN(C(c2ccccc2)c2ccccc2)CC1`, with 7.72% (inactive); and `O=[N+]([O-])c1ccc(F)cc1Oc1nc(-c2cccnc2)nc2ccccc12`, with 16.9% (inactive); and `COc1ccc(C(=O)NC(=S)NNC(=O)c2c(-c3ccccc3)noc2C)cc1`, with -0.99% (inactive).

`C=CCNc1nnc(SCC(=O)N2CCCCC2)c2ccccc12`: the inhibition is 54.3% (active). With `COC(=O)C1=C(C)Nc2ncnn2C1c1cccnc1` (configuration not stated), the inhibition is -4.12% (inactive). Then `Cc1nn(-c2ccccc2)c(C)c1NC(=O)COc1ccc(Cl)cc1Cl`, with 43.4% (inactive); and `Cc1ccc(C2=Nc3c(ccc4ccccc34)C(c3ccncc3)=NN2)cc1`, with 60% (active). Then `Cc1cc(C)n(Cc2cnc(N3CCOCC3)s2)n1`, with 0.31% (inactive); and `COc1ccc(Cn2nnc3c(=O)[nH]c(C4CCN(C(=O)c5ccccc5Cl)CC4)nc32)cc1`, with -0.57% (inactive); and `CC(Sc1nc2cc(Cl)ccc2s1)C(=O)Nc1ccc2c(c1)OCO2` (configuration not stated), with 3.45% (inactive). As for `O=C(NC1CCCCC1)C1CCCN(S(=O)(=O)c2ccc(Br)s2)C1` (configuration not stated), the inhibition was 12.5% (inactive). Then `CCN(CC)CCNc1nc(-c2ccc(OC(F)F)cc2)c(C)s1`, with 99.4% (active); and `O=C1CC(=O)Nc2cc(S(=O)(=O)N3CCN(c4cccc(C(F)(F)F)c4)CC3)ccc2N1`, with -5.33% (inactive); and `Cc1c(Cl)cccc1NC(=S)N(Cc1ccccc1)Cc1cccnc1`, with 90.4% (active). To `Cc1ccc(NC(=O)c2ccn(C(=O)Nc3ccccc3)n2)c(C)c1` belongs -1.05% (inactive); to `Cc1cccc(C)c1NC(=O)C1(N(C(=O)c2ccccn2)c2ccc(O)cc2)CCCCC1`, -0.59% (inactive).

On to `O=S(=O)(Nc1cc(S(=O)(=O)N2CCOCC2)ccc1N1CCCC1)c1cccs1`, for which the inhibition was -3.24% (inactive). Then `O=C(NC1CCCC1)C(c1ccc(N2CCOCC2)cc1)N(C(=O)c1ccco1)c1ccccc1F` (configuration not stated), with 3.7% (inactive); and `COC(=O)c1cc(C(=O)N(Cc2ccccc2)c2ccccn2)cc([N+](=O)[O-])c1`, with 8.15% (inactive); and `COc1ccc(C(=O)NC(=S)NNC(=O)CCc2ccccc2)cc1`, with 93.2% (active).

Consider `Cc1cc(N2CCOCC2)nc2ccc(NC(=S)N3CCN(Cc4ccccc4)CC3)cc12`, for which the inhibition is 36.5% (inactive). To `COc1ccc(-c2n[nH]c(C)c2-c2ccc(OC)c(OC)c2)c(O)c1` belongs 4.64% (inactive). To `CCOC(=O)C1CCN(S(=O)(=O)c2cc(F)ccc2OC)CC1` belongs 6.21% (inactive); to `COC(=O)CSc1ccc2nnc(CCNS(=O)(=O)c3ccc(C)cc3)n2n1`, 2.97% (inactive). To `COCCNC(=O)CN(C(=O)CCC(=O)Nc1cc(C)on1)c1ccc(C)cc1C` belongs 2.39% (inactive).

As for `COc1ccc(NC(=O)C(C)SCc2ccccc2)cc1` (configuration not stated), the inhibition was -8.12% (inactive).

Take `CCc1ccc(-c2nn(-c3ccccc3)cc2CSC(=N)N)cc1`: the inhibition was 100% (active). To `CCOC(=O)NNC(=O)c1ccc(Cl)cc1` belongs -5.24% (inactive); to `CC1(C)CN(c2ccc(-c3ccnc4ncnn34)cc2)C1=O`, 8.31% (inactive).

For `CC(C)CC(CC(C)C)=NNC(=O)c1ccc(CSc2nncn2C)cc1`, the inhibition was -4.77% (inactive). Then `Cc1ccc(S(=O)(=O)N2CC(=O)Nc3ccccc32)cc1C`, with 3.05% (inactive).

With `CCC(C)(C)c1ccc(OCC(=O)N(C)C)c(C(C)(C)CC)c1`, the inhibition was 18.1% (inactive). To `Cc1ccnc(NC(=O)c2ccc(NC(=O)c3ccco3)cc2)c1` belongs -2.95% (inactive); to `Cn1cc(/C=C/c2nc3ccccc3c(=O)n2-c2cccc([N+](=O)[O-])c2)c2ccccc21`, 63.9% (active).

Take `Cc1cc(O)c(NC(=O)c2ccc(C)c([N+](=O)[O-])c2)cc1C`: the inhibition is 1.25% (inactive). Then `COc1ccc(-c2cn3ccsc3n2)cc1`, with 0.76% (inactive). Then `COc1ccc(Cl)cc1NC(=O)NC(C)C(C)(C)C` (configuration not stated), with 16.3% (inactive). Then `CN(C)S(=O)(=O)Oc1ccccc1C(=O)Nc1ccccc1Cl`, with 3.48% (inactive).

As for `Cc1ccc(C)c(-n2ccnc2SCC(N)=O)c1`, the inhibition is -3.12% (inactive). Then `O=C(CCN1C(=O)c2ccccc2C1=O)Nc1ccncc1`, with -8.03% (inactive); and `COc1ccc(/C=N/NC(=O)c2ccc(Cl)cc2)cc1COC(C)=O`, with -8.12% (inactive). On to `O=C(CSc1ccc([N+](=O)[O-])cn1)Nc1ccc(N2CCOCC2)cc1`, for which the inhibition was -2.33% (inactive). Then `O=C(C1CCN(S(=O)(=O)c2ccc(Br)s2)CC1)N1CCN(C2CCCCC2)CC1`, with 59.6% (active). To `CSc1nc2ccc(NC(=O)c3c(F)cccc3F)cc2s1` belongs 15.7% (inactive); to `CSc1ncccc1C(=O)Nc1nc2ccc(F)cc2s1`, 28.5% (inactive).
